Screens: PubChem, National Center for Advancing Translational Sciences (NCATS)
An excerpt weighted towards active compounds, which were near 3.1% of everything screened.
Vif-A3G inh: inhibitors of Vif-APOBEC3G interaction; AID 602310; HeLa A3G-eYFP + Vif (tagged APOBEC3G with the HIV-1 protein that degrades it), YFP fluorescence, overnight; 0.076% of 410,000 active; Potency, µM (series often up to 46.1 µM), hits mostly inhibitors; also: nearly all actives have a fitted effect of over 60% in size
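HeLa cells stably expressing Vif and C-terminally eYFP-tagged A3G, seeded overnight at 37 deg C, then exposed to compound by pintool overnight at 37 deg C. Rise in yellow fluorescence (Ex 488/Em 500-530, Acumen) marks blocked Vif-driven A3G degradation.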
TSHR antag: blocks TSH signaling through the human TSH receptor. P16473. TSHR-expressing cells, TSH-stimulated cAMP HTRF, 2 h; stronger effect = lower value. activity change, negative = inhibition, % at 11.5 µM. 0.2% of 330,000 active;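 active = activity change below a set negative limit, meaning inhibition stronger than a set level, cut at about -70% in these data; inconclusive = activity change between two set negative limits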
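Read-out is FRET at 665 nm (cryptate excitation 337 nm) from a cryptate-tagged anti-cAMP antibody, competed by cell cAMP against cAMP-d2. Compounds are tested on freshly harvested TSHR cells challenged with 4nM TSH (EC80) for 2 hours at 37 deg C.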
PLK1 PBD inh: inhibitors of human PLK1 polo-box domain binding. AID 720504. Plk1 PBD binding of FITC phosphopeptide, fluorescence polarization. Potency, µM, usual class: inhibitors. P53350. 2.8% of 360,000 active; also: series mostly up to about 57 µM; nearly all actives have a fitted effect of over 65% in size
Target sequence (P53350 whole entry, looked up, the tested form may be a part): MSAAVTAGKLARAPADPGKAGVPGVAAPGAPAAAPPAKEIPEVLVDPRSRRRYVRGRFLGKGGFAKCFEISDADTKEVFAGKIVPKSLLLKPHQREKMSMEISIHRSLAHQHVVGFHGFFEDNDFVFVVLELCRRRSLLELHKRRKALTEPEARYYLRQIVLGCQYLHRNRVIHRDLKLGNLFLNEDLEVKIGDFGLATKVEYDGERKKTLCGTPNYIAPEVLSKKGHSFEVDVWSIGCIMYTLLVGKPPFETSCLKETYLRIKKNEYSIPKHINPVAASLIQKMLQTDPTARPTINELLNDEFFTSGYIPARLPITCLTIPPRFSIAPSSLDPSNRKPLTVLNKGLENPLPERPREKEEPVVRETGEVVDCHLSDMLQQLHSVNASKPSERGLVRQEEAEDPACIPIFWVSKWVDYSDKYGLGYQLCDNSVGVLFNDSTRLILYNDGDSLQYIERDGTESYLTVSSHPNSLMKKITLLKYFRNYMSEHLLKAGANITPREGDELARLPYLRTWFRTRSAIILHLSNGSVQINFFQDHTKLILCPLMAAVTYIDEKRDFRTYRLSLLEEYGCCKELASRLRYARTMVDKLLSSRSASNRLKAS
VDR inh: blocks the human vitamin D receptor; P11473; VDR-SRC2-3 peptide fluorescence polarization, 2 h; Potency, µM, most hits filed as inhibitors; 0.93% of 400,000 active; AID 504847
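The screen uses fluorescence polarization to detect compounds that interfere with recruitment of the SRC2-3 coactivator peptide to VDR; plates are read after 2 h at room temperature.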
Vif-A3F inh: Vif-A3F binding inhibition; HeLa A3F-eYFP + Vif (tagged APOBEC3F with the HIV-1 protein that degrades it), YFP fluorescence increase; Potency, µM (titrated, usually from 46.1 µM); 0.2% of 390,000 active; also: nearly all actives have a fitted effect of over 65% in size
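Fluorescence increase (Ex 488/Em 500-530) after overnight compound treatment at 37 deg C flags inhibition of Vif-driven A3F-eYFP loss in stable HeLa A3F-eYFP/Vif cells seeded overnight beforehand.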
Large screens that a line does not name were inactive. Unless noted, calls follow the shape of the dose curve; as a rule, active = well fitted curve in the direction sought with a large enough effect; inconclusive = small, poorly fitted or top-dose-only effect, or another doubt; inactive = no such curve, though single readings can be large; an effect the other way counts as inactive or inconclusive.

COC(=O)C1=C[C@@H](C(=O)OC)C2C3=C(C(=O)[C@@]2(C)NC(=O)c2ccccc2)[C@H](C)n2c(=O)n(-c4ccccc4)c(=O)n2[C@@H]3C1 (some centres not stated)	none (no result: TSHR antag, PLK1 PBD inh, Vif-A3F inh)
S=c1nc2c(n[nH]1)c1ccccc1n2CCc1ccccc1	PLK1 PBD inh inconclusive, VDR inh 79µM
CC(C)C(OC(=O)C1=Cc2ccccc2OC1)C(=O)NCC1CCCO1 (configuration not stated)	PLK1 PBD inh 21µM (no result: TSHR antag)
CCN1/C(=C2\SC(=S)N(Cc3ccccc3)C2=O)Sc2ccccc21	Vif-A3F inh inconclusive
CC1CN(C(=O)c2cc3cc(Cl)cc(Cl)c3oc2=O)CC(C)O1 (configuration not stated)	PLK1 PBD inh 21µM
CCOP(=O)(Cc1ccc(C(C)(C)CC(C)=O)o1)OCC	TSHR antag -82
CCCCC/C=C\C/C=C\C/C=C\CCCCCCC(=O)NCC(=O)O	none (no result: Vif-A3G inh, TSHR antag, PLK1 PBD inh, Vif-A3F inh)
COc1cc(/C=C/c2ccnc3ccccc23)cc(OC)c1OC	none (no result: TSHR antag, PLK1 PBD inh, VDR inh, Vif-A3F inh)
O=C(CNC1=NCCS1)c1c[nH]c2ccccc12	none (no result: TSHR antag, PLK1 PBD inh, VDR inh, Vif-A3F inh)
NC(=O)[C@@H]1CCCN1C(=O)C(Cc1cnc[nH]1)NC(=O)C1CCC(=O)N1 (some centres not stated)	none (no result: Vif-A3G inh, TSHR antag, PLK1 PBD inh, Vif-A3F inh)
CCOC(=O)c1c(NC(=O)C(C)Oc2ccc(Cl)c(C)c2)sc2c1CCCC2 (configuration not stated)	VDR inh 79µM (no result: TSHR antag, PLK1 PBD inh)
c1ccc(CNc2nc(NCc3ccco3)nc(N3CCOCC3)n2)cc1	PLK1 PBD inh 30µM
CC(C)ON(C(C(=O)NO)C(C)C)S(=O)(=O)c1ccc(-c2ccccc2)cc1 (configuration not stated)	none (no result: Vif-A3G inh, TSHR antag, PLK1 PBD inh, Vif-A3F inh)
O=c1c2cc(C(F)(F)F)ccc2sn1-c1ccccc1	PLK1 PBD inh 2.7µM (no result: TSHR antag, VDR inh)
COc1ncc2nc(-c3ccccc3)c(=O)n(C3CC3)c2n1	none (no result: Vif-A3G inh, TSHR antag, PLK1 PBD inh, Vif-A3F inh)
CCOc1ccc(NC(=O)Nc2ccc(Br)cn2)cc1	none
CCOC(=O)c1c(SCCN2CCCC2)n(-c2ccccc2)c(=S)n(-c2ccccc2)c1=O	VDR inh 70.8µM (no result: TSHR antag)
CCCn1c(CCCNC(=O)c2ccccc2OC)nc2ccccc21	none (no result: TSHR antag, PLK1 PBD inh)
O=[N+]([O-])c1ccc(/C=C2\C=C(C(O)c3ccc([N+](=O)[O-])cc3)c3ccccc32)cc1 (configuration not stated)	none (no result: TSHR antag, PLK1 PBD inh, VDR inh, Vif-A3F inh)
CCc1ccc2oc(-c3ccc(OC)cc3)cc(=Nc3cccc(C(=O)O)c3)c2c1	PLK1 PBD inh 27µM, VDR inh 79µM
COc1ccc(CCNC(=O)c2ccc3c(c2)CCN3S(C)(=O)=O)cc1OC	none (no result: TSHR antag, PLK1 PBD inh)
CCOC(=O)C1CCN(C(=O)Cc2cccs2)CC1	PLK1 PBD inh 30µM
COc1ccc(OCc2cc(C(=O)N(C)CCC3CCOCC3)no2)c(Cl)c1	PLK1 PBD inh 27µM, VDR inh inconclusive
CCC(C)C(NC(=O)OC(C)(C)C)C(=O)NC1COC2CC(n3cc(C)c(=O)[nH]c3=O)OC12 (configuration not stated)	none (no result: TSHR antag, PLK1 PBD inh, Vif-A3F inh)
CCNc1nc(NCC)n2c(SCC(=O)Nc3ccc(CC)cc3)nnc2n1	PLK1 PBD inh 6.7µM, VDR inh 50µM
Cc1ccc(C)c(N2CCN(C(=O)Cn3c(=O)c4cccn4c4ccc(F)cc43)CC2)c1	none (no result: TSHR antag, PLK1 PBD inh)
Cc1ccc(C(=O)N2C3=C(CCCC3)C(=O)NC23CCCCC3)cc1	none
CCN(CC)c1ccc2cc(-c3nc4sc5c(c4c(=O)[nH]3)CCC(C(C)(C)C)C5)c(=O)oc2c1 (configuration not stated)	Vif-A3G inh 10µM, Vif-A3F inh inconclusive (no result: TSHR antag, PLK1 PBD inh)
O=C(Nc1ccc(S(=O)(=O)N2CCOCC2)cc1)c1ccco1	none
CC1CN(C(=O)c2cc3cc([N+](=O)[O-])ccc3oc2=O)CC(C)O1 (configuration not stated)	none
CCCC(=O)NC(c1ccc(OC)cc1)c1ccc2cccnc2c1O (configuration not stated)	Vif-A3F inh 11µM
Cc1ccc(Nc2nc3ccccc3o2)cc1F	PLK1 PBD inh 3µM, VDR inh inconclusive
CCN1/C(=C\C(=S)Nc2ccccc2)Sc2ccccc21	PLK1 PBD inh 24µM, VDR inh inconclusive
O=C(CNC(=O)C1CCCCC1)OCC(=O)c1ccc2c(c1)CCC2	none (no result: TSHR antag, PLK1 PBD inh, Vif-A3F inh)
CCOC(=O)C1=NN(C(C)=O)C2(CC(=O)N(c3cccc(C)c3)C2=O)C1 (configuration not stated)	PLK1 PBD inh 27µM
O=C(C[n+]1ccc2ccccc2c1)c1ccc(F)cc1	none (no result: TSHR antag, PLK1 PBD inh, VDR inh, Vif-A3F inh)
CC(=O)Nc1cccc(NC(=S)Nc2ccc(F)c(Cl)c2)c1	PLK1 PBD inh 29.9µM
CCCCNC(=O)Cn1c(SCc2cccc(C)c2)nc2ccncc21	none (no result: TSHR antag, PLK1 PBD inh, Vif-A3F inh)
CCOC(=O)c1ccccc1NC(=O)NC(C)c1c(-n2cccc2)sc(C)c1C (configuration not stated)	none (no result: Vif-A3G inh, TSHR antag, PLK1 PBD inh, Vif-A3F inh)
Cc1ccc2c(C(=O)CNc3nccs3)c[nH]c2c1	none (no result: TSHR antag, PLK1 PBD inh, VDR inh, Vif-A3F inh)
COc1ccc(C)cc1NC(=O)COC(=O)c1ccc([N+](=O)[O-])o1	none
COc1ccc(C2NN=C(c3c[nH]c4ccccc34)C2O)cc1 (configuration not stated)	Vif-A3G inh inconclusive, Vif-A3F inh 22µM
